Screening data: PubChem BioAssay, National Center for Advancing Translational Sciences (NCATS)
Cruzain inh Det = cruzain (T. cruzi) inhibition with detergent; P25779; purified cruzain, Z-FR-AMC fluorescence, 0.01% Triton; Potency, µM, for the others: max response, negative = inhibition, actives largely listed as inhibitors; 0.43% of 200,000 active; AID 1478;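 further: plate controls were neutral wells for no effect and buffer without enzyme for full effect; nearly all actives have a fitted effect of over 40% in size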
Target sequence (P25779 123-467 limits assumed): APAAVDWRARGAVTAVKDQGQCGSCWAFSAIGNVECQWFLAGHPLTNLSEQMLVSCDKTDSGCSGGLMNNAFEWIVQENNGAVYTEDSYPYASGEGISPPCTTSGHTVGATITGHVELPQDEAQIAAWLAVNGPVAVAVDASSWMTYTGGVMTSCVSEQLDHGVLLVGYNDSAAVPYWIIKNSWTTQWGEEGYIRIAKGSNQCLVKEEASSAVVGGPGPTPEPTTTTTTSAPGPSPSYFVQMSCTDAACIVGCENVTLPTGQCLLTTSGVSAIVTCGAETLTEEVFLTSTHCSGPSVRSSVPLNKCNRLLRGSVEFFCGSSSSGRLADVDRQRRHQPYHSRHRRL
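Sodium acetate buffer (100 mM, pH 5.5) containing 5 mM DTT and 0.01% Triton X-100 hosted 1.5 nM cruzain and test compound for 15 min at room temperature. Cleavage of 2 uM Z-FR-AMC was then tracked by fluorescence.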
Cruzain noTriton = inhibitors of Trypanosoma cruzi cruzain without detergent. P25779. purified cruzain, Z-FR-AMC fluorescence, no detergent. Potency, µM, for inactives: max response, negative = inhibition, most hits filed as inhibitors. 2.3% of 200,000 active;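 further: plate controls were enzyme without inhibitor for no effect and buffer without enzyme for full effect; nearly all actives have a fitted effect of over 40% in size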
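Purified cruzain at 1.5 nM, pre-incubated 15 min with compound at room temperature in 100 mM sodium acetate pH 5.5, 5 mM DTT, 0.00005% Triton X-100. Reaction started with 2 uM Z-FR-AMC; AMC fluorescence increase over 60 s gives rate.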
Papain inh = papain (Carica papaya) inhibition counter-screen | shares compounds with Cruzain inh Det | purified papain, Z-FR-AMC fluorescence cleavage | Potency, µM, for the others: max response, negative = inhibition, actives largely listed as inhibitors | 41% of 410 active;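 further: 0% = no-compound wells and -100% = no-enzyme wells; nearly all actives have a fitted effect of over 35% in size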
Starred values were filed as active, the others as inactive; ? = inconclusive; · = no result given. Rows were chosen to be rich in hits. Some 2.6% of all compounds tested hit in one or more screens of this group. The call rests on the fitted dose curve; in most records, active means well fitted curve in the direction sought with a large enough effect; inconclusive means small, poorly fitted or top-dose-only effect, or another doubt; inactive means no such curve, though single readings can be large; an effect the other way counts as inactive or inconclusive. Potency means the concentration at half of the fitted maximal effect.

SMILES	Cruzain inh Det	Cruzain noTriton	Papain inh
CC1=Nc2cc(C(=O)NCc3ccco3)ccc2Sc2ccc(C)cc21	-10%	-8%	·
Cc1c(C(=O)NCc2ccc3c(c2)OCO3)oc2ccc(S(=O)(=O)N3CCCCC3)cc12	3%	?	·
CCCCN(C)c1ncnc2c1cnn2-c1cccc(Cl)c1	0%	8%	·
OCCBr	5%	-3%	·
CCOC(=O)C1=C(C)NC(=S)NC1c1ccc(-c2ccc(Cl)cc2)o1 (stereo unspecified)	-4%	?	·
CCNc1nc(C#N)nc(NCC)n1	·	·	-8%
CN(c1ccccc1)c1nc(C#N)nc(N2CCOCC2)n1	·	·	1.3µM*
Cc1ccc(C(=O)NCC(=O)NCC(=O)OCc2ccc(Cl)cc2)cc1	-3%	1%	·
CCc1ccc(C(c2ccccc2)c2c(C)[nH]c3ccccc23)s1 (stereo unspecified)	-1%	-8%	·
Nc1ccc(N(S(=O)(=O)c2ccccc2)S(=O)(=O)c2ccccc2)c(Cl)c1	-4%	-8%	·
CC(=O)Nc1ccc(/C=C/C(=O)c2ccc(-n3nncc3-c3ccccc3)cc2)cc1	·	·	-6%
COc1ccc(S(=O)(=O)N(CC(=O)NCCSc2ccccc2)c2ccc(Cl)cc2)cc1	-5%	3%	·
COc1ccc(-c2nnc(NC(=O)c3ccc(S(=O)(=O)N4CCCc5ccccc54)cc3)o2)cc1	-1%	-23%	-4%
O=C(NCCCc1nc2ccccc2n1CCCCOc1ccccc1)C1CCCCC1	·	·	5%
COC(=O)C(C(=O)OC)[C@@H]1O[C@@]23COC=C[C@]2(C)[C@H]3c2ccccc21	4%	-5%	·
CC1CN(c2oc(-c3cccs3)nc2C#N)CC(C)O1 (stereo unspecified)	28µM*	?	20µM*
Cc1ccc(-c2c(C)n3c4c(=O)n(C)c(=O)n(C)c4nc3n2CCCO)cc1	-3%	?	·
O=C(Nc1ccc2c(c1)Cc1ccccc1-2)[C@@H]1[C@H](C(=O)O)[C@]2(Cl)C(Cl)=C(Cl)[C@@]1(Cl)C2(Cl)Cl	3%	26%	·
O=C(N=Nc1c(O)n(Cc2ccccc2)c2ccccc12)c1ccc(O)cc1	-3%	?	·
CN(C)CCCNc1cc(N2CCN(C3CCCCC3)CC2)c2noc3c2c1C(=O)c1ccccc1-3	-5%	6%	·
COc1ccc(-c2nc3c(=O)n(C)c(=O)nc-3n(C)n2)cc1	·	·	-10%
O=C(NC1CC1)c1ccc2nc(-c3ccco3)c(-c3ccco3)nc2c1	·	·	32µM*
N#Cc1nc(Nc2cccc(F)c2)nc(NC2CCCC2)n1	·	·	0.32µM*
CCCNc1nc(Nc2ccc(C)cc2)nc(N2CCCC2)n1	-11%	-5%	·
O=C(NCCc1nc2ccccc2[nH]1)c1cc([N+](=O)[O-])cc([N+](=O)[O-])c1	3.5µM*	-4%	5%
SMILES	Cruzain inh Det	Cruzain noTriton	Papain inh
CN(C)c1ccc(-c2nn3c(-c4cc(-c5ccccc5)n[nH]4)nnc3s2)cc1	·	·	-26%
Cc1c(Cl)cccc1-c1ccc(C(=O)Nc2ccc(F)cc2)o1	-9%	6%	·
CCOc1ccccc1NC(=O)C1CCN(S(=O)(=O)c2ccc3[nH]c(=O)oc3c2)CC1	-2%	-1%	·
COc1ccccc1-c1nn2c(-c3cc(-c4ccccc4)n[nH]3)nnc2s1	·	·	35µM*
Cc1cc(NC(=O)CSc2nc3c([nH]c4ccccc43)c(=O)n2-c2ccccc2F)no1	-4%	-18%	·
COc1ccc(OCCn2c(CCNC(=O)C3CCCCC3)nc3ccccc32)cc1	·	·	-17%
CNC(=O)c1ccc2nc(-c3ccco3)c(-c3ccco3)nc2c1	·	·	32µM*
COc1cc2oc(=O)c3c4c(cc5ccc(c1CCN(C)C)c2c53)OCO4	-6%	-17%	·
Cc1cccc(NC(=O)c2cn(-c3ccccc3)nc2-c2ccccc2)c1C	-6%	11%	·
Cc1nn(C)cc1C1C(C#N)=C(N)N(c2cccnc2)C2=C1C(=O)CCC2 (stereo unspecified)	-3%	-16%	·
CCc1nnc2c3ccccc3nc(N3CCN(c4cc(C)ccc4C)CC3)n12	-2%	5%	·
CCc1nn2c(=O)cc(COC(=O)c3cccc(NC(=O)c4ccccc4C)c3)nc2s1	1%	-10%	·
N#Cc1nc(N2CCCC2)nc(N2CCCC2)n1	7.9µM*	5µM*	5.6µM*
CC1=NN(c2ccccc2)C(=O)/C1=C\c1cc(C)n(-c2ccccc2)c1C	-9%	?	·
Cn1cc(-c2nc3cncnc3n(CCN)c2=O)c2ccccc21	1%	-14%	·
